Common to all, as to test: yeast three-hybrid, YBZ-1, SC-Leu-His + 0.5 mM 3-AT, 4 days
Common to all, as to details: tags: N-Gal4 AD-HA kept; label: inside an RPR1-promoter hybrid RNA with tandem MS2 sites; ssRNA

The target in one test is PUM1 PUF domain R3-LRT (Homo sapiens, UniProt Q14671 828-1176, C935L;Q939T). An outline of the steps:
(§1)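 Repeat regions from input (SC-Leu) and selection (SC-Leu-His + 0.5 mM 3-AT) plates were PCR-amplified and Illumina-sequenced after four days of growth. The cells were strain YBZ-1 with a LexA–MS2 coat fusion and a HIS3 reporter, co-expressing Pumilio-1 PUF domain libraries and matching RNA elements from a centromeric plasmid. The interaction score is the log change in variant frequency from input to selection, taken in log2 with a pseudocount of 1 for absent variants.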

A further test addresses PUM1 PUF domain R3-GFP (Homo sapiens, UniProt Q14671 828-1176, C935G;R936F;Q939P). An outline of the steps: as §1
The next test addresses PUM1 PUF domain R3-CPT (Homo sapiens, UniProt Q14671 828-1176, R936P;Q939T). A digest of the protocol: as §1
A further test addresses PUM1 PUF domain R3-CRP (Homo sapiens, UniProt Q14671 828-1176, Q939P). An outline of the steps:
as §1

The next test deals with PUM1 PUF domain R4-ANY (Homo sapiens, UniProt Q14671 828-1176, N971A;H972N;Q975Y). An outline of the steps: as §1
The target in the next test is PUM1 PUF domain R4-CPT (Homo sapiens, UniProt Q14671 828-1176, N971C;H972P;Q975T). A digest of the protocol: as §1
The target in the next test is PUM1 PUF domain R7-LHG (Homo sapiens, UniProt Q14671 828-1176, S1079L;N1080H;E1083G). An outline of the steps: as §1
A further test addresses PUM1 PUF domain R5-RYV (Homo sapiens, UniProt Q14671 828-1176, C1007R;R1008Y;Q1011V). A digest of the protocol: as §1
In the next test the target is PUM1 PUF domain R5-QCC (Homo sapiens, UniProt Q14671 828-1176, C1007Q;R1008C;Q1011C). An outline of the steps: as §1
In the next test the target is PUM1 PUF domain R8-RYA (Homo sapiens, UniProt Q14671 828-1176, N1122R;Q1126A). An outline of the steps: as §1
In a further test the target is PUM1 PUF domain R5-EHR (Homo sapiens, UniProt Q14671 828-1176, C1007E;R1008H;Q1011R). An outline of the steps:
as §1

The next test has as its target PUM1 PUF domain R4-ALS (Homo sapiens, UniProt Q14671 828-1176, N971A;H972L;Q975S). A digest of the protocol:
as §1

The next test deals with PUM1 PUF domain R5-HRG (Homo sapiens, UniProt Q14671 828-1176, C1007H;Q1011G). An outline of the steps: as §1
The target of a further test is T1, PUM1 PUF domain R6-SWR (Homo sapiens, UniProt Q14671 828-1176, N1043S;Y1044W;Q1047R).
T1 sequence: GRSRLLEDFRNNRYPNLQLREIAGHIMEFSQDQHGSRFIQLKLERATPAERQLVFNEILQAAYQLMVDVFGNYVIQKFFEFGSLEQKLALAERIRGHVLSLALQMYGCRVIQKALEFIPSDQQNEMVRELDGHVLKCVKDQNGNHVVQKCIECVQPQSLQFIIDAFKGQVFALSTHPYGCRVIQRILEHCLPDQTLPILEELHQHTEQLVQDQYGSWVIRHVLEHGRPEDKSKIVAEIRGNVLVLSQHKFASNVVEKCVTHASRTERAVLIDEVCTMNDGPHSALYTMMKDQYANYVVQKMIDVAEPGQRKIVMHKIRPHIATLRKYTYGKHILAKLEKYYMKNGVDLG
An outline of the steps:
as §1

For another test, the target named is PUM1 PUF domain R1-KKV (Homo sapiens, UniProt Q14671 828-1176, S863K;R864K;Q867V). A digest of the protocol: as §1
A further test addresses PUM1 PUF domain R5-VHM (Homo sapiens, UniProt Q14671 828-1176, C1007V;R1008H;Q1011M). A digest of the protocol: as §1
The next test has as its target PUM1 PUF domain R5-WHA (Homo sapiens, UniProt Q14671 828-1176, C1007W;R1008H;Q1011A). An outline of the steps: as §1
A further test addresses PUM1 PUF domain R1-GVK (Homo sapiens, UniProt Q14671 828-1176, S863G;R864V;Q867K). A digest of the protocol: as §1
Another test has as its target PUM1 PUF domain R1-NKK (Homo sapiens, UniProt Q14671 828-1176, S863N;R864K;Q867K). A digest of the protocol:
as §1

The next test has as its target PUM1 PUF domain R3-YRC (Homo sapiens, UniProt Q14671 828-1176, C935Y;Q939C). An outline of the steps: as §1

On to “GGCUAGAACUAGUGGAUCCCCCGGCGCCCGGCGGCUCGAGCCCGGGUAAGUGUAAUUAGUCUGCAUGCCGCCGGGCGCCAUGCCUGCAGGUCGACUCUAGAAAACAUG”, for which the binding signal with PUM1 PUF domain R3-LRT was 1.36 log2 enrichment (interaction score); in the test with PUM1 PUF domain R3-GFP it was 4.82 log2 enrichment (interaction score); in the test with PUM1 PUF domain R3-CPT it was 1.02 log2 enrichment (interaction score); with PUM1 PUF domain R3-CRP, 1.1 log2 enrichment (interaction score).
In the case of “GGCUAGAACUAGUGGAUCCCCCGGCGCCCGGCGGCUCGAGCCCGGGUAAGUGUAUAUAGUCUGCAUGCCGCCGGGCGCCAUGCCUGCAGGUCGACUCUAGAAAACAUG”, the binding signal is 3.22 log2 enrichment (interaction score) with PUM1 PUF domain R4-ANY and 3.09 log2 enrichment (interaction score) in the test with PUM1 PUF domain R4-CPT.
With “GGCUAGAACUAGUGGAUCCCCCGGCGCCCGGCGGCUCGAGCCCGGGUAAGUUUAAAUAGUCUGCAUGCCGCCGGGCGCCAUGCCUGCAGGUCGACUCUAGAAAACAUG”, the binding signal in the test with PUM1 PUF domain R7-LHG is 4.5 log2 enrichment (interaction score).
For “GGCUAGAACUAGUGGAUCCCCCGGCGCCCGGCGGCUCGAGCCCGGGUAAGUGUGAAUAGUCUGCAUGCCGCCGGGCGCCAUGCCUGCAGGUCGACUCUAGAAAACAUG”, the binding signal in the test with PUM1 PUF domain R5-RYV is 2.35 log2 enrichment (interaction score); in the test with PUM1 PUF domain R5-QCC it was 3.84 log2 enrichment (interaction score).
In the case of “GGCUAGAACUAGUGGAUCCCCCGGCGCCCGGCGGCUCGAGCCCGGGUAAGCGUAAAUAGUCUGCAUGCCGCCGGGCGCCAUGCCUGCAGGUCGACUCUAGAAAACAUG”, the binding signal with PUM1 PUF domain R8-RYA is 6.7 log2 enrichment (interaction score).
Regarding “GGCUAGAACUAGUGGAUCCCCCGGCGCCCGGCGGCUCGAGCCCGGGUAAGUGUAAAUAGUCUGCAUGCCGCCGGGCGCCAUGCCUGCAGGUCGACUCUAGAAAACAUG”, the binding signal in the test with PUM1 PUF domain R5-EHR was 3.38 log2 enrichment (interaction score); with PUM1 PUF domain R4-ALS it was 4.11 log2 enrichment (interaction score); in the test with PUM1 PUF domain R5-HRG, 0.26 log2 enrichment (interaction score); with PUM1 PUF domain R3-CPT, 2.54 log2 enrichment (interaction score); in the test with PUM1 PUF domain R3-CRP, 4.84 log2 enrichment (interaction score); in the test with PUM1 PUF domain R6-SWR it was 8.07 log2 enrichment (interaction score). Moreover, the binding signal was 2.4 log2 enrichment (interaction score) with PUM1 PUF domain R1-KKV, 2.73 log2 enrichment (interaction score) with PUM1 PUF domain R5-VHM, 1.08 log2 enrichment (interaction score) in the test with PUM1 PUF domain R5-WHA and 1.83 log2 enrichment (interaction score) with PUM1 PUF domain R5-RYV.
Regarding “GGCUAGAACUAGUGGAUCCCCCGGCGCCCGGCGGCUCGAGCCCGGGUAAGUGUAAAUUGUCUGCAUGCCGCCGGGCGCCAUGCCUGCAGGUCGACUCUAGAAAACAUG”, the binding signal in the test with PUM1 PUF domain R1-GVK was 2 log2 enrichment (interaction score).
As for “GGCUAGAACUAGUGGAUCCCCCGGCGCCCGGCGGCUCGAGCCCGGGUAAGUGUAAAUGGUCUGCAUGCCGCCGGGCGCCAUGCCUGCAGGUCGACUCUAGAAAACAUG”, the binding signal with PUM1 PUF domain R1-NKK was 3.03 log2 enrichment (interaction score).
“GGCUAGAACUAGUGGAUCCCCCGGCGCCCGGCGGCUCGAGCCCGGGUAAGUGUACAUAGUCUGCAUGCCGCCGGGCGCCAUGCCUGCAGGUCGACUCUAGAAAACAUG”: the binding signal in the test with PUM1 PUF domain R4-CPT is 1.75 log2 enrichment (interaction score).
Consider “GGCUAGAACUAGUGGAUCCCCCGGCGCCCGGCGGCUCGAGCCCGGGUAAGUCUAAAUAGUCUGCAUGCCGCCGGGCGCCAUGCCUGCAGGUCGACUCUAGAAAACAUG”, for which the binding signal in the test with PUM1 PUF domain R7-LHG is 3.19 log2 enrichment (interaction score).
Take “GGCUAGAACUAGUGGAUCCCCCGGCGCCCGGCGGCUCGAGCCCGGGUAAGUGCAAAUAGUCUGCAUGCCGCCGGGCGCCAUGCCUGCAGGUCGACUCUAGAAAACAUG”: the binding signal with PUM1 PUF domain R6-SWR is 7.3 log2 enrichment (interaction score).
Consider “GGCUAGAACUAGUGGAUCCCCCGGCGCCCGGCGGCUCGAGCCCGGGUAAGUGUUAAUAGUCUGCAUGCCGCCGGGCGCCAUGCCUGCAGGUCGACUCUAGAAAACAUG”, for which the binding signal with PUM1 PUF domain R5-HRG is 3.89 log2 enrichment (interaction score); with PUM1 PUF domain R5-RYV, 4.93 log2 enrichment (interaction score).
For the sequence “GGCUAGAACUAGUGGAUCCCCCGGCGCCCGGCGGCUCGAGCCCGGGUAAGUGUCAAUAGUCUGCAUGCCGCCGGGCGCCAUGCCUGCAGGUCGACUCUAGAAAACAUG”, the binding signal in the test with PUM1 PUF domain R5-HRG is 1.78 log2 enrichment (interaction score); with PUM1 PUF domain R5-WHA it was 3.04 log2 enrichment (interaction score); in the test with PUM1 PUF domain R5-RYV, 5.29 log2 enrichment (interaction score).
Consider “GGCUAGAACUAGUGGAUCCCCCGGCGCCCGGCGGCUCGAGCCCGGGUAAGUGUAAGUAGUCUGCAUGCCGCCGGGCGCCAUGCCUGCAGGUCGACUCUAGAAAACAUG”, for which the figures for the binding signal with PUM1 PUF domain R3-LRT, in the test with PUM1 PUF domain R3-CRP and in the test with PUM1 PUF domain R3-YRC were 4.37 log2 enrichment (interaction score), 1.62 log2 enrichment (interaction score) and 4.22 log2 enrichment (interaction score), respectively.
Regarding “GGCUAGAACUAGUGGAUCCCCCGGCGCCCGGCGGCUCGAGCCCGGGUAAGUGUAAAUCGUCUGCAUGCCGCCGGGCGCCAUGCCUGCAGGUCGACUCUAGAAAACAUG”, the binding signal with PUM1 PUF domain R1-GVK is 3.43 log2 enrichment (interaction score); with PUM1 PUF domain R1-NKK, 4.39 log2 enrichment (interaction score).

The record behind these values is paper PMC8384837, “Expanding the binding specificity for RNA recognition by a PUF domain”.
